# Screens (PubChem)
# An excerpt weighted towards active compounds, which were near 13% of everything screened.
# USP10 block – human USP10 deubiquitinase inhibition; Q14694; purified USP10, Ub-rhodamine fluorescence, 60 min; inhibition, % at 20 µM; actives 1.1% (n = 47,000)
# USP30 block – inhibitors of human USP30 deubiquitinase; purified USP30, Ub-rhodamine cleavage fluorescence; inhibition, % at 25 µM; actives 5.3% (n = 47,000); AID 1645860
# USP17 inh – inhibitors of human USP17 deubiquitinase | inhibition, % at 50 µM | actives 6.5% (n = 47,000) | A8MUK1 | AID 1645855 | purified USP17, Ub-rhodamine cleavage fluorescence, 3 h
# USP7 block – inhibitors of human USP7 deubiquitinase. actives 0.3% (n = 47,000). purified USP7, Ub-rhodamine cleavage fluorescence. inhibition, % at 20 µM. Q93009
# Target sequence (Q93009 whole entry, looked up): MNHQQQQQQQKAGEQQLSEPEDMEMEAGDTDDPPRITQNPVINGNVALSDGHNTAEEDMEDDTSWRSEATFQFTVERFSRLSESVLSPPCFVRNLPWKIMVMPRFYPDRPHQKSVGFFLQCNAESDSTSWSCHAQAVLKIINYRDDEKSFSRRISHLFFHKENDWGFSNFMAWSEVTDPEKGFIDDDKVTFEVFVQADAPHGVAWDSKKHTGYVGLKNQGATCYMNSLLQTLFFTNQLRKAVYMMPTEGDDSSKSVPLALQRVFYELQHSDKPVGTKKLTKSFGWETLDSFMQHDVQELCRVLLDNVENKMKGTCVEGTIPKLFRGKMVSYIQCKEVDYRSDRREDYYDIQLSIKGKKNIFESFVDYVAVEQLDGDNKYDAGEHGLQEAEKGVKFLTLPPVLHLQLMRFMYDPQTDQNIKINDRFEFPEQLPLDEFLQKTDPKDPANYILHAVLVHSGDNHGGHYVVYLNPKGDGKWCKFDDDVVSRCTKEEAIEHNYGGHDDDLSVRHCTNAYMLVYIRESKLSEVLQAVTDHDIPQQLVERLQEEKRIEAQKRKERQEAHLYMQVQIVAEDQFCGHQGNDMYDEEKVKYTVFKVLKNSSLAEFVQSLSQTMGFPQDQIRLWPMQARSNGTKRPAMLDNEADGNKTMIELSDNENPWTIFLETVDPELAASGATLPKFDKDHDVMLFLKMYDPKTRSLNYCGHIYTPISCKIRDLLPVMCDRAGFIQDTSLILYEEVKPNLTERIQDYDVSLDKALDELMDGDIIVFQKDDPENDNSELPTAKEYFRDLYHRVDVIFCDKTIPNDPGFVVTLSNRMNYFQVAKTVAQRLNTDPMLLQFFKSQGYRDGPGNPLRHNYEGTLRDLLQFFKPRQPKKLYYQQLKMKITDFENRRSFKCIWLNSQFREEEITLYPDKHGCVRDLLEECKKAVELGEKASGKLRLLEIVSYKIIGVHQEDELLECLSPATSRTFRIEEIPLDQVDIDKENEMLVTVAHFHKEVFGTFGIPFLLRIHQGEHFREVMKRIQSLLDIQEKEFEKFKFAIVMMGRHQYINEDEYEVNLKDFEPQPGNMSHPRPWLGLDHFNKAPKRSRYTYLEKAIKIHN
# USP8 block – inhibitors of human USP8 deubiquitinase; AID 1645853; P40818; actives 4.2% (n = 47,000); inhibition, % at 20 µM; purified USP8, Ub-rhodamine cleavage fluorescence, 30 min
# UCHL1 inh – inhibitors of human UCHL1 deubiquitinase | P09936 | actives 0.2% (n = 47,000) | AID 1645859 | inhibition, % at 20 µM | purified UCHL1, Ub-rhodamine cleavage fluorescence
# Hits are given with their value; - = inactive; . = no result given. Cut-off read from the data, not from the text of the source: active = inhibition above about 30%; inactive = the rest.
SMILES,USP10 block,USP30 block,USP17 inh,USP7 block,USP8 block,UCHL1 inh
CCn1c(CN2CCc3ccccc3C2)nc2cc(S(=O)(=O)N(C)C)ccc21,-,-,34,-,79,-
O=C(Nc1cccc(F)c1)C1=NOC2(CCNCC2)C1,-,-,-,-,-,-
O=C(CSc1ccc(-c2cccc([N+](=O)[O-])c2)nn1)Nc1cccc(F)c1,46,45,79,-,70,-
COC(=O)c1ccc(COC(=O)c2cc(C)nc3ccccc23)cc1,-,-,-,-,-,-
Cc1oc(C2CC2)cc1C(=O)N1CCC2(CC1)CC1(CO2)Nc2ccccc2-n2cccc21 (configuration not stated),-,-,71,-,92,-
O=C(O)c1ccccc1Cc1nc2scc(-c3ccccc3)c2c(=O)[nH]1,-,-,-,-,31,-
CCN(CC)c1ccc2nnc(CCC(=O)NCC3CCN(Cc4cc(C)ccc4C)CC3)n2n1,-,-,-,-,-,-
COc1cccc(NC(=O)Cn2c(-n3nc(C)cc3C)nc3c(c2=O)CCC3)c1,-,-,-,-,-,-
COc1ccccc1CNC(=O)c1oc(=O)c2ccccc2c1-c1ccc(C)cc1,-,39.8,-,-,-,-
O=C1CC(c2ccc(O)cc2)c2c(nc(-c3ccccc3)[nH]c2=O)N1 (configuration not stated),-,.,35,-,-,-
Cc1cccc(NC(=O)c2ccc3noc(-c4ccc(F)cc4)c3c2)c1,-,-,-,-,-,-
CN(Cc1ccccc1)C(=O)c1cc(=O)nc2sc(N3CCCCCC3)nn12,-,-,-,-,-,-
CC1NC(=O)C(CC(N)=O)NC(=O)C(C(C)O)NC(=O)C(C(C)C)NC(=O)C(C(C)C)NC(=O)C(NC(=O)CC(O)CCCCCCCCCCCCN=C(N)N)C(C)OC1=O (configuration not stated),-,89.7,70.1,-,-,-
O=C(Nc1ccc(Cl)cc1)C1CCCN(c2ncccn2)C1 (configuration not stated),-,-,-,-,33,-
O=c1cc(CNc2ccc(Br)cc2)nc2nc(-c3ccccc3)[nH]n12,-,31.6,81.9,-,45.3,-
COc1ccc(OCC(=O)Nc2ccc3c(c2)CCC(=O)N3Cc2ccccc2)cc1,-,32,-,-,-,-
O=C(Nc1ccccc1Cl)N(Cc1cc2cc3c(cc2[nH]c1=O)OCCO3)C1CCCCC1,-,-,52,-,-,-
Cc1ccc(-c2cc3nccc(C4CCCNC4)n3n2)cc1 (configuration not stated),-,-,-,-,-,-
O=C(NCc1ccc2c(c1)OCO2)c1nnc(Cc2ccc(F)cc2)o1,-,-,56.4,-,-,-
CCC(CC)C(=O)c1c[nH]c(C(=O)NCc2cccs2)c1,-,38.2,-,-,-,-
CCOC(=O)c1ccccc1NC(=O)C(=O)CC(=O)c1ccc(OC)cc1,-,-,31.4,-,77.9,-
CC(C)N1CCn2c(nc3cc(NC(=O)c4cccnc4)ccc32)C1,-,-,34,-,32,-
O=C(Cn1c(NCc2ccccc2)nc2ccccc21)NCC(F)(F)F,-,52,45,-,-,-
Cc1ccccc1NC(=O)Nc1cccc(-c2nnc(-c3ccccc3)o2)c1,-,-,-,-,50.6,-
c1cnc(N2CCC(Cc3cc(Nc4cnccn4)ncn3)CC2)nc1,-,-,-,-,-,-
SMILES,USP10 block,USP30 block,USP17 inh,USP7 block,USP8 block,UCHL1 inh
Cc1sc2ncnc(OCC(=O)c3ccc(NC(=O)CC(C)C)cc3)c2c1C,-,-,-,-,30,-
CCOc1ccc(/C=C/C(=O)Nc2nnc(C)s2)cc1,-,-,31,-,-,-
Cc1ccc(S(=O)(=O)N2CCN(c3c(C)n(C)c(=O)n(C)c3=O)CC2)c(C)c1,-,-,-,-,-,-
C1=CCC(CN(CCCn2ccnc2)Cc2cnc[nH]2)CC1 (configuration not stated),-,-,-,-,32,-
CC1(c2cccc3ccccc23)NC(=O)N(CC(=O)c2cc3ccccc3o2)C1=O (configuration not stated),-,.,-,-,-,-
Cc1ccc(NC(=O)/C=C/c2cccc(C(F)(F)F)c2)c(O)c1,-,45,58,-,-,-
CCc1ccc(CN2CC[C@H]3[C@H]2CCN3S(=O)(=O)C2CC2)o1,-,-,-,-,-,-
c1ccc(-n2c(SCCc3ccncc3)nnc2N2CCOCC2)cc1,-,42,-,-,-,-
Cc1cc(=O)n(CC(=O)NCc2ccc3c(c2)OCO3)c(-c2ccc(F)cc2)n1,-,-,-,-,-,-
COc1ccc(-c2noc(NCCc3ccccc3)n2)cc1,-,-,36.6,-,-,-
CCn1cc(-c2ccnc3cc(C(=O)N4CCNC(=O)C4)nn23)c(C)n1,-,-,-,-,-,-
Cn1c(CN2CCCCCC2)nc2cc(NC(=O)c3ccccc3)ccc21,-,-,51,-,-,-
COc1ccccc1NC(=O)CSc1nnc(-c2ccccn2)n1-c1cc(C)cc(C)c1,-,-,34.5,-,-,-
Cc1ccc2nc(NC(=O)/C=C/c3ccc4c(c3)OCO4)sc2c1,-,-,-,-,36.2,-
Cc1ccc(OCC(=O)Nc2ccc3c(c2)CCC(=O)N3Cc2ccccc2)cc1,-,-,-,-,-,-
Cc1ccccc1NC(=O)Cn1cccc(S(=O)(=O)N2CCC(C)CC2)c1=O,-,.,-,-,-,-
COc1cc(-c2cc(C(=O)Nc3cc(C)[nH]n3)c3ccccc3n2)cc(OC)c1OC,-,51,39,-,-,-
CC(C)(C)C(=O)Nc1ccc(C(=O)Nc2cccc(-c3nnc(-c4ccccc4)o3)c2)cc1,37.7,54.8,44.4,-,-,-
O=C1CC[C@H](O)c2cccc(O)c21,-,-,-,-,-,-
CC(CC(=O)Nc1ccc(F)cc1)CC(=O)Nc1ccc(C(C)C)cc1 (configuration not stated),-,-,-,-,-,-
COc1ccc(-c2cc3nc(C)cc(Nc4ccc(F)cc4)n3n2)cc1OC,-,84.8,-,-,-,-
COC(=O)c1ccc(Nc2cc(C)nc3cc(C(F)(F)F)ccc23)cc1,-,65.6,63.6,-,35.0,-
Cc1cccc(-n2c(C)c(C)c3c(=N)n(Cc4ccccc4)cnc32)n1,-,-,-,-,-,-
COc1cccc(-c2noc(C3CCCN3C(=O)Nc3ccccc3C)n2)c1 (configuration not stated),-,-,-,-,-,-
Cc1cc(NC(=O)Cn2c(=O)n(CCCCC(=O)NCc3ccco3)c(=O)c3ccccc32)ccc1Br,59.6,-,63.7,-,84.2,-
COCCN(Cc1ccc(F)cc1)Cc1cc(=O)c2cc(C)ccc2[nH]1,-,-,-,-,-,-
Cc1nc(-c2cc(C(=O)N3CCN(C)CC3)c3ccccn23)cn1C(C)C,-,-,-,-,-,-
Fc1cccc(Cn2cc(-c3noc(-c4cccnc4)n3)nn2)c1,-,-,62.9,-,-,-
